# Test results reported in PubChem BioAssay (NCATS).
# Values joined by “and” are separate entries in the source; they are usually repeats but may differ in a detail not shown here. Equal entries are not always repeated. Unmarked numbers belong to inactive results. Records with an inconclusive call do not appear. Entries that show only a call come without a potency. Some compounds were tested as several samples or in several runs, with calls that do not always agree. Active and inactive are the calls of the source. Unless noted, calls come from the whole dose curve; as a rule, active = well fitted curve in the direction sought with a large enough effect; inconclusive = small, poorly fitted or top-dose-only effect, or another doubt; inactive = no such curve, though single readings can be large; an effect the other way counts as inactive or inconclusive.
# How the values were obtained:
# Es-2 = assay: Primary qHTS to identify gynecologic anti-cancer compounds using libraries of approved drugs and bioactive compounds (AID 1345084); settings: Gynecologic cancer cell panel viability, ATPlite luminescence, 48 h; series mostly up to 57.5 µM; note: nearly all actives have a fitted effect of over 55% in size
# Procedure, shortened: (§1)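 Luminescence from the ATPlite ATP-monitoring reagent indicates viable cell number; lower signal means cytotoxicity. Cells received compound 16 h after seeding and were exposed for 48 h across five concentrations.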
# HeLa = assay: as above; settings: Gynecologic cancer cell panel viability, ATPlite luminescence, 48 h; series mostly up to 57.5 µM
# Procedure, shortened: as §1
# Hek293T = assay: as above; settings: Gynecologic cancer cell panel viability, ATPlite luminescence, 48 h, control line for the selectivity index; series mostly up to 57.5 µM
# Procedure, shortened: as §1
# JEG-3 = assay: as above; settings: Gynecologic cancer cell panel viability, ATPlite luminescence, 48 h; series mostly up to 57.5 µM
# Procedure, shortened: as §1
# OV90 = assay: as above; settings: Gynecologic cancer cell panel viability, ATPlite luminescence, 48 h; series mostly up to 57.5 µM
# Procedure, shortened: as §1
# PA-1 = assay: as above; settings: Gynecologic cancer cell panel viability, ATPlite luminescence, 48 h; series mostly up to 57.5 µM
# Procedure, shortened: as §1
# SKOV3 = assay: as above; settings: Gynecologic cancer cell panel viability, ATPlite luminescence, 48 h; series mostly up to 57.5 µM
# Procedure, shortened: as §1
# Tov-21-G = assay: as above; settings: Gynecologic cancer cell panel viability, ATPlite luminescence, 48 h; series mostly up to 57.5 µM
# Procedure, shortened: as §1
# Tov112D = assay: as above; settings: Gynecologic cancer cell panel viability, ATPlite luminescence, 48 h; series mostly up to 57.5 µM
# Procedure, shortened: as §1
# [1] = Drug repurposing screens with cells derived from glioblastoma tumor samples (AID 1345199); settings: GBM patient neurospheres viability, ATP luminescence, 48 h; note: nearly all actives have a fitted effect of over 40% in size; note: potency is the fitted concentration of half-maximal effect
# Procedure, shortened: (§2)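 Primary testing used CD133+ neurospheres from four GBM patients, seven concentrations, 48 h exposure and ATP-based viability; confirmation added three slower-growing patient lines.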
# astro = assay: as above; settings: viability, ATP luminescence, 48 h; series mostly up to 45.9 µM
# Procedure, shortened: as §2
# [2] = target: Nuclear receptor subfamily 1 group I member 2 (Rattus norvegicus) (UniProt Q9R1A7); assay: qHTS assay for small molecule activators of the rat pregnane X receptor (rPXR) signaling pathway (AID 651751; call rule not given here); settings: rPXR reporter cells, luciferase (One-Glo), 24 h
# Sequence of Nuclear receptor subfamily 1 group I member 2 (Rattus norvegicus) (Q9R1A7 whole entry, looked up): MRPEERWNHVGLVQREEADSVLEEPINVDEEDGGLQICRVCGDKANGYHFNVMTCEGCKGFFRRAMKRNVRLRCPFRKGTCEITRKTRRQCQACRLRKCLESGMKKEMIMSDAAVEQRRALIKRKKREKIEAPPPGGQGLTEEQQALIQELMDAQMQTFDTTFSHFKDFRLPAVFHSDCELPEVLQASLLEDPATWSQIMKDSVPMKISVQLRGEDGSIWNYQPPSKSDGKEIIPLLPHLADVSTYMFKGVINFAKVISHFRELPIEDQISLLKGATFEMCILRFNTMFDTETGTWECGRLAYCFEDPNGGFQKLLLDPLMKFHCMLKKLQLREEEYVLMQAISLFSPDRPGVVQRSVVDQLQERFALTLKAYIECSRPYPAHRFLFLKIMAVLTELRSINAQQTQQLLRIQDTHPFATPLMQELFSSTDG
# [3] = qHTS assay for small molecule activators of the human pregnane X receptor (PXR) signaling pathway (AID 720659; call rule not given here)
# [4] = at 20 µM (top of the series), tumour line C
# [5] = at 21.2 µM (top of the series), tumour line B
# [6] = at 45.9 µM (top of the series), tumour line B
# [7] = at 45.9 µM (top of the series), tumour line D
# [8] = at 46.1 µM (top of the series), tumour line C
# [9] = at 46 µM (top of the series), tumour line A
structure (smiles),measurement,setting,value
Cc1nccn1CC1CCc2c(c3ccccc3n2C)C1=O (stereo unspecified),Potency,Es-2,inactive
same,Potency,HeLa,inactive
same,Potency,Hek293T,inactive
same,Potency,JEG-3,inactive
same,Potency,OV90,inactive
same,Potency,PA-1,inactive
same,Potency,SKOV3,inactive
same,Potency,Tov-21-G,inactive
same,Potency,Tov112D,inactive
same,"activity, negative = cell killing",[1]; [4],-25.3%
same,"activity, negative = cell killing",[1]; [5],-23.2%
same,"activity, negative = cell killing",[1]; [6],-6.55%
same,"activity, negative = cell killing",[1]; [7],-25.8%
same,"activity, negative = cell killing",[1]; [8],-22.8%
same,Potency,[1]; tumour line A,11.2 µM (active)
same,Potency,astro,inactive
COC(=O)N[C@H](C(=O)N[C@@H](Cc1ccccc1)[C@@H](O)CN(Cc1ccc(-c2ccccn2)cc1)NC(=O)[C@@H](NC(=O)OC)C(C)(C)C)C(C)(C)C,Potency,Es-2,inactive
same,Potency,HeLa,inactive
same,Potency,Hek293T,inactive
same,Potency,JEG-3,inactive
same,Potency,OV90,inactive
same,Potency,PA-1,inactive
same,Potency,SKOV3,inactive
same,Potency,Tov-21-G,inactive
same,Potency,Tov112D,inactive
same,"activity, negative = cell killing",[1]; [6],-0.919%
same,"activity, negative = cell killing",[1]; [7],-29.7%
same,"activity, negative = cell killing",[1]; [8],8.04%
same,Potency,[1]; tumour line A,11.2 µM (active)
same,Potency,astro,inactive
CCC(C)(Oc1ccc(C2(c3ccc(OC(C)(CC)C(=O)O)cc3)CCCCC2)cc1)C(=O)O (stereo unspecified),Potency,Es-2,inactive
same,Potency,HeLa,inactive
same,Potency,Hek293T,inactive
same,Potency,JEG-3,inactive
same,Potency,OV90,inactive
same,Potency,PA-1,inactive
same,Potency,SKOV3,inactive
same,Potency,Tov-21-G,inactive
same,Potency,Tov112D,inactive
same,"activity, negative = cell killing",[1]; [6],-15.2%
same,"activity, negative = cell killing",[1]; [7],-12.5%
same,"activity, negative = cell killing",[1]; [9],-6.69%
same,"activity, negative = cell killing",[1]; [8],-24.8%
same,Potency,astro,inactive
O=C(O)c1cn(-c2ccc(F)cc2)c2cc(N3CCNCC3)c(F)cc2c1=O,Potency,Es-2,inactive
same,Potency,HeLa,inactive
same,Potency,Hek293T,inactive
same,Potency,JEG-3,inactive
same,Potency,OV90,inactive
same,Potency,PA-1,inactive
same,Potency,SKOV3,inactive
same,Potency,Tov-21-G,inactive
same,Potency,Tov112D,inactive
same,"activity, negative = cell killing",[1]; [6],-14.1%
same,"activity, negative = cell killing",[1]; [7],-2.04%
same,"activity, negative = cell killing",[1]; [8],0.795%
same,Potency,astro,inactive
CN(c1nccc(=O)[nH]1)C1CCN(c2nc3ccccc3n2Cc2ccc(F)cc2)CC1,Potency,Es-2,inactive
same,Potency,HeLa,inactive
same,Potency,Hek293T,inactive
same,Potency,JEG-3,inactive
same,Potency,OV90,inactive
same,Potency,PA-1,inactive
same,Potency,SKOV3,inactive
same,Potency,Tov-21-G,inactive
same,Potency,Tov112D,inactive
same,"activity, negative = cell killing",[1]; [6],-7.08%
same,"activity, negative = cell killing",[1]; [7],-20%
same,"activity, negative = cell killing",[1]; [8],-6.39%
same,Potency,astro,inactive
O=C(NC(Cc1cc(=O)[nH]c2ccccc12)C(=O)O)c1ccc(Cl)cc1 (stereo unspecified),Potency,Es-2,inactive
same,Potency,HeLa,inactive
same,Potency,Hek293T,inactive
same,Potency,JEG-3,inactive
same,Potency,OV90,inactive
same,Potency,PA-1,inactive
same,Potency,SKOV3,inactive
same,Potency,Tov-21-G,inactive
same,Potency,Tov112D,inactive
same,"activity, negative = cell killing",[1]; [6],-5.33%
same,"activity, negative = cell killing",[1]; [7],4.89%
same,"activity, negative = cell killing",[1]; [9],-9.81%
same,"activity, negative = cell killing",[1]; [8],-15.5%
same,Potency,astro,inactive
CNC[C@H](O)c1ccc(O)c(O)c1,Potency,Es-2,inactive
same,Potency,HeLa,inactive
same,Potency,Hek293T,inactive
same,Potency,JEG-3,inactive
same,Potency,OV90,inactive
same,Potency,PA-1,inactive
same,Potency,SKOV3,inactive
same,Potency,Tov-21-G,inactive
same,Potency,Tov112D,inactive
same,"activity, negative = cell killing",[1]; [6],-6.05%
same,"activity, negative = cell killing",[1]; [7],-9.08%
same,"activity, negative = cell killing",[1]; [9],-12.1%
same,"activity, negative = cell killing",[1]; [8],-9.48%
same,Potency,astro,inactive
same,max response,[2],0.58%
same,outcome,[3],inactive
C=C(c1ccc(C(=O)O)cc1)c1cc2c(cc1C)C(C)(C)CCC2(C)C,Potency,Es-2,inactive
same,Potency,HeLa,inactive
same,Potency,Hek293T,inactive
same,Potency,JEG-3,inactive
same,Potency,OV90,inactive
same,Potency,PA-1,inactive
same,Potency,SKOV3,inactive
same,Potency,Tov-21-G,inactive
same,Potency,Tov112D,inactive
CN(C)c1ccc(O)c2c1C[C@H]1C[C@H]3[C@H](N(C)C)C(=O)C(C(N)=O)=C(O)[C@@]3(O)C(=O)C1=C2O,Potency,Es-2,inactive
same,Potency,HeLa,inactive
same,Potency,Hek293T,inactive
same,Potency,JEG-3,inactive
same,Potency,OV90,inactive
same,Potency,PA-1,inactive
same,Potency,SKOV3,inactive
same,Potency,Tov-21-G,inactive
same,Potency,Tov112D,inactive
same,"activity, negative = cell killing",[1]; [6],-8.81% and -14.2% and -8.47%
same,"activity, negative = cell killing",[1]; [7],-14.6% and -28.5% and -14.2%
same,"activity, negative = cell killing",[1]; [9],-27.3% and -18.4%
same,"activity, negative = cell killing",[1]; [8],-26.9% and -29.7%
same,Potency,astro,inactive
NC(=O)Cc1cccc(C(=O)c2ccccc2)c1N,Potency,Es-2,inactive
same,Potency,HeLa,inactive
same,Potency,Hek293T,inactive
same,Potency,JEG-3,inactive
same,Potency,OV90,inactive
same,Potency,PA-1,inactive
same,Potency,SKOV3,inactive
same,Potency,Tov-21-G,inactive
same,Potency,Tov112D,inactive
same,"activity, negative = cell killing",[1]; [6],-10.2%
same,"activity, negative = cell killing",[1]; [7],-28%
same,"activity, negative = cell killing",[1]; [8],-24.8%
same,Potency,astro,inactive
COc1cc2c(N3CCN(C(=O)Nc4ccc(OC(C)C)cc4)CC3)ncnc2cc1OCCCN1CCCCC1,Potency,Es-2,inactive
same,Potency,HeLa,inactive
same,Potency,Hek293T,inactive
same,Potency,JEG-3,inactive
same,Potency,OV90,inactive
same,Potency,PA-1,inactive
same,Potency,SKOV3,inactive
same,Potency,Tov-21-G,inactive
same,Potency,Tov112D,inactive
Clc1ccc(C(Cn2ccnc2)OCc2ccsc2Cl)c(Cl)c1 (stereo unspecified),Potency,Es-2,inactive
same,Potency,HeLa,inactive
same,Potency,Hek293T,inactive
same,Potency,JEG-3,inactive
same,Potency,OV90,inactive
same,Potency,PA-1,inactive
same,Potency,SKOV3,inactive
same,Potency,Tov-21-G,inactive
same,Potency,Tov112D,inactive
CN1C(C(=O)Nc2ccccn2)=C(O)c2sccc2S1(=O)=O,Potency,Es-2,inactive
same,Potency,HeLa,inactive
same,Potency,Hek293T,inactive
same,Potency,JEG-3,inactive
same,Potency,OV90,inactive
same,Potency,PA-1,inactive
same,Potency,SKOV3,inactive
same,Potency,Tov-21-G,inactive
same,Potency,Tov112D,inactive
same,"activity, negative = cell killing",[1]; [4],2.25%
same,"activity, negative = cell killing",[1]; [5],-11.7%
same,"activity, negative = cell killing","[1]; at 21.2 µM (top of the series), tumour line D",-11.3%
same,Potency,astro,inactive
Cc1nc2n(c(=O)c1CCN1CCC(c3noc4cc(F)ccc34)CC1)CCCC2,Potency,Es-2,inactive
same,Potency,HeLa,inactive
same,Potency,Hek293T,inactive
same,Potency,JEG-3,inactive
same,Potency,OV90,inactive
same,Potency,PA-1,inactive
same,Potency,SKOV3,inactive
same,Potency,Tov-21-G,inactive
same,Potency,Tov112D,inactive
same,"activity, negative = cell killing",[1]; [6],-28.4%
same,"activity, negative = cell killing",[1]; [8],-9.67%
same,Potency,[1]; tumour line A,3.55 µM (active)
same,Potency,[1]; tumour line D,11.2 µM (active)
same,Potency,astro,inactive
